The source of these data is PubChem BioAssay.

Assay [1] relates to Plasmodium falciparum Sir2 (PF13_0152, Sir2A). The experiment in a line: Plasmodium falciparum Sir2A binding compounds – biochemical, small-molecule microarray, 635 nm fluorescence, primary screen (AID 1098).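 Note: score merges spot fluorescence intensity with its signal-to-noise ratio.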 Particulars: fluorescence 635 nm, higher = more signal.
Assay [2] in a line: probe aDKK1 binding to arrayed compounds – biochemical, biotinylated probe, 635/667 nm fluorescence, primary screen (AID 1099).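 Note: score merges 667nm spot fluorescence with signal to noise across triplicate slides.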 Particulars: small-molecule microarray, higher = more signal.
The nature of assay [3]: probe aCHRDL2 binding to arrayed compounds – biochemical, biotinylated probe, 635/667 nm fluorescence, primary screen (AID 1100). Particulars: small-molecule microarray, higher = more signal.
Assay [4] is described as follows: change in splice reporter luminescence, either direction, cell-based, HEK293, spliceosome inhibition project, primary screen (AID 1101).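 Note: HEK293 cells carrying a splicing-competent luciferase reporter gene; test concentration not given here.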 Particulars: HEK293 splicing luciferase reporter, 24 h, higher = more signal, called active from +8 up or from −8 down. In general terms: A reporter such as luciferase makes a cellular process visible.
Assay [5] has as its target Fibroblast growth factor 10 (Homo sapiens) (UniProt O15520). The experiment in a line: compounds binding fibroblast growth factor 10 – biochemical, small-molecule microarray, 635 nm fluorescence, primary screen (AID 1102). Particulars: FGF10 binding, fluorescence 635 nm, higher = more signal.
Assay [6] relates to glycogen synthase kinase-3 (GSK3A per assay name; protocol says GSK3B). The experiment in a line: compounds binding glycogen synthase kinase-3 – biochemical, small-molecule microarray, 635 nm fluorescence, GSK3A, primary screen (AID 1103). Note: the record names both GSK3A and GSK3B. Particulars: fluorescence 635 nm, higher = more signal.
Assay [7] concerns the target Epidermal growth factor receptor (Homo sapiens) (UniProt P00533). The experiment in a line: compounds binding epidermal growth factor receptor – biochemical, small-molecule microarray, 635 nm fluorescence, primary screen (AID 1104).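 Note: score merges 667 nm emission intensity with spot signal to noise over triplicate slides.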 Particulars: EGFR binding, higher = more signal.
The target of assay [8] is Follistatin-related protein 3 (Homo sapiens) (UniProt O95633). The experiment in a line: compounds binding follistatin-related protein 3 – biochemical, small-molecule microarray, 635 nm fluorescence, primary screen (AID 1105).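 Note: score merges emission near 667 nm and signal to noise per printed spot across three slides.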 Particulars: FSTL3 binding, higher = more signal.
Assay [9] addresses Dickkopf-related protein 1 (Homo sapiens) (UniProt O94907). The experiment in a line: small molecules binding DKK1 protein – biochemical, small-molecule microarray, 635 nm fluorescence scan, primary screen (AID 1106).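 Note: score merges emission near 667 nm with signal to noise over three replicate slides.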 Particulars: higher = more signal.
For assay [10], the system named is Inhibin beta A chain (activin A). The experiment in a line: small molecules binding activin A – biochemical, small-molecule microarray, 635 nm fluorescence scan, primary screen (AID 1107).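 Note: mouse activin A protein probed at 4.33 µg/mL on printed slides; score merges bound-protein fluorescence near 667 nm with spot signal-to-noise.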 Particulars: INHBA, higher = more signal.
Assay [11] has as its system Human papillomavirus type 1a protein E7 (residues 44-93). The experiment in a line: small molecules binding HPV E7 44-93 – biochemical, small-molecule microarray, residues 44-93, 635 nm fluorescence, primary screen (AID 1108).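 Note: E7 fragment applied at 1 µg/mL in TBST for 1 h at 4 C; score combines spot fluorescence with its signal to noise ratio.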 Particulars: fluorescence 635 nm, higher = more signal.
A short description of assay [12]: hepatitis C replication reporter changes, two-sided – Huh7 cells, luciferase reporter, HCV replication inhibitor project, primary screen (AID 1109).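 Note: huh7 hepatoma cells harbouring a luciferase neomycin HCV replicon reporter; luciferase luminescence as measure of HCV replicon replication; test concentration not given here.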 Particulars: Huh7 HCV replicon luciferase reporter, 48 h; higher = more signal.
The target in assay [13] is Left-right determination factor 2 (Homo sapiens) (UniProt O00292). The experiment in a line: small molecules binding LEFTY2 protein – biochemical, small-molecule microarray, 635 nm fluorescence scan, primary screen (AID 1110). Particulars: higher = more signal.
Assay [14] has as its target Calmodulin-1 (Homo sapiens) (UniProt P0DP23). The experiment in a line: small molecules binding calmodulin-1 with EGTA – biochemical, small-molecule microarray, Cy5-labelled CALM1, profiling panel (AID 1111).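 Note: labelled calmodulin applied in Tris saline Tween buffer holding calcium plus EGTA and DTT.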 Particulars: Cy5-CALM1 binding fluorescence, higher = more signal.
Assay [15] has the same target. The experiment in a line: small molecules binding Ca-loaded calmodulin-1 – biochemical, small-molecule microarray, Cy5-labelled CALM1, plus calcium, artefact control for SMM control-protein annotation, profiling panel (AID 1112).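 Note: score merges spot fluorescence with signal to noise from triplicate slides.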 Particulars: Cy5-CALM1 binding fluorescence, higher = more signal.
Assay [16] can be described thus: probe aWnt5a binding to arrayed compounds – biochemical, biotinylated probe, 635/667 nm fluorescence, primary screen (AID 1113).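 Note: score merges 667 nm fluorescence intensity with signal-to-noise per printed feature.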 Particulars: small-molecule microarray, higher = more signal.
Assay [17] in a line: probe aShh binding to arrayed compounds – biochemical, biotinylated probe, 635/667 nm fluorescence, primary screen (AID 1114).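 Note: probe is biotin-labelled aShh protein from a stem cell growth factor screen; measures binding of labelled protein to compounds printed on the slide; score merges feature fluorescence at 667 nm with signal-to-noise.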 Particulars: small-molecule microarray, higher = more signal.
The nature of assay [18]: probe aNog binding to arrayed compounds – biochemical, biotinylated probe, 635/667 nm fluorescence, primary screen (AID 1115).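 Note: probe is biotinylated aNog protein used at 0.15 µg/mL for 1 h at 4 C; z-score combines 667 nm fluorescence of each spot with its signal to noise.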 Particulars: small-molecule microarray, higher = more signal.
In assay [19] the target is Torsin-1A-interacting protein 1 (Homo sapiens) (UniProt Q5JTV8). The experiment in a line: compound microarray binding of lysate hLAP1 – cell lysate, small-molecule microarray, COS7 lysate, 635/667 nm fluorescence, primary screen (AID 1116). Particulars: 635 nm fluorescence, higher = more signal.
Assay [20] addresses Alpha-bungarotoxin (Bungarus multicinctus) (UniProt P60615). The experiment in a line: compounds binding labelled alpha-BTX control protein – biochemical, small-molecule microarray, Alexa647 label, 635/667 nm fluorescence, artefact control for SMM control protein annotation, profiling panel (AID 1117). Particulars: alpha-BTX-A647 binding fluorescence, higher = more signal.

Activity calls are given as the source filed them.

Sequence of Torsin-1A-interacting protein 1 (Homo sapiens) (Q5JTV8 whole entry, looked up): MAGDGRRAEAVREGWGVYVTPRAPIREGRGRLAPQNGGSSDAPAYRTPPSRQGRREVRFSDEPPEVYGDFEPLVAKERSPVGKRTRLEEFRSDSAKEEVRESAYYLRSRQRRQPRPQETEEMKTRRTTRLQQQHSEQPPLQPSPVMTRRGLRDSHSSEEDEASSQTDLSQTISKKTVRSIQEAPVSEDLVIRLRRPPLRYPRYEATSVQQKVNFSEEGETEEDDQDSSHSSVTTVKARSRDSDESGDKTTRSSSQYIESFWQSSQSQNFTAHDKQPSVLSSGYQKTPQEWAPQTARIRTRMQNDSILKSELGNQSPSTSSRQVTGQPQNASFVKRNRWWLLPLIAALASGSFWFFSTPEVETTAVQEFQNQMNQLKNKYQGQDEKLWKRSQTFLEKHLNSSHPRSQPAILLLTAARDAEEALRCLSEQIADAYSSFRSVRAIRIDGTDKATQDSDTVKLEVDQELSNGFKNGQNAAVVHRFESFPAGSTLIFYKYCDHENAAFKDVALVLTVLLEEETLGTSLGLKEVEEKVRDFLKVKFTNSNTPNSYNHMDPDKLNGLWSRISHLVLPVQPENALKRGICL
Sequence of Left-right determination factor 2 (Homo sapiens) (O00292 whole entry, looked up): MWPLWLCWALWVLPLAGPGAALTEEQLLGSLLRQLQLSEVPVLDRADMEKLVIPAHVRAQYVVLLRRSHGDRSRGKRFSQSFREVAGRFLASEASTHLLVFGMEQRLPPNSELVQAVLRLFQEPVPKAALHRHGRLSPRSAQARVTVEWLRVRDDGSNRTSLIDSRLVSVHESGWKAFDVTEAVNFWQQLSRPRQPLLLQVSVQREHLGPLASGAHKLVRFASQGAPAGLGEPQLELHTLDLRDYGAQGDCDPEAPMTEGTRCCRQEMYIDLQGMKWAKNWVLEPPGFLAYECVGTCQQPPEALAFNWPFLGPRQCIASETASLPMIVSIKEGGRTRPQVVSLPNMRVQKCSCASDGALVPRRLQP
Sequence of Follistatin-related protein 3 (Homo sapiens) (O95633 whole entry, looked up): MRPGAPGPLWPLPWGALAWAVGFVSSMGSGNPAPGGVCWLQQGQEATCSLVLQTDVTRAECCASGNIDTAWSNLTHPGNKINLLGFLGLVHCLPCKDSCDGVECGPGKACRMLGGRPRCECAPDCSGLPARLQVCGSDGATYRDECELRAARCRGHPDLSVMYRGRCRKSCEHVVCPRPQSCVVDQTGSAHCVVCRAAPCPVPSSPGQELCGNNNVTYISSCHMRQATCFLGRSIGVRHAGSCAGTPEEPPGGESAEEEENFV
Sequence of Fibroblast growth factor 10 (Homo sapiens) (O15520 whole entry, looked up): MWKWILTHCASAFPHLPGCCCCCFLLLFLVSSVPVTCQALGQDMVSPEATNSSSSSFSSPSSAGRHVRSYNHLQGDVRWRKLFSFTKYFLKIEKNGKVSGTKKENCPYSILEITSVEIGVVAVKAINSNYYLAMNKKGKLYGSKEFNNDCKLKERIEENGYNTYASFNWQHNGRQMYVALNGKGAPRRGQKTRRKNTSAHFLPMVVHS
Sequence of Dickkopf-related protein 1 (Homo sapiens) (O94907 whole entry, looked up): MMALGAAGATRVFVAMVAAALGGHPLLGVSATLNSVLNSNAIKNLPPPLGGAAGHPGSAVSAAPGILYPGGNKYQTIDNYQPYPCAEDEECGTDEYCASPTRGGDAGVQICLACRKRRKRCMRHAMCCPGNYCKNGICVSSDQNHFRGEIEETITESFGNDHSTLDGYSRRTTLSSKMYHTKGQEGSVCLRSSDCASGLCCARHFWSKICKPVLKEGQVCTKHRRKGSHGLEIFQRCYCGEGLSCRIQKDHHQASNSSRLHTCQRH
Sequence of Alpha-bungarotoxin (Bungarus multicinctus) (P60615 whole entry, looked up): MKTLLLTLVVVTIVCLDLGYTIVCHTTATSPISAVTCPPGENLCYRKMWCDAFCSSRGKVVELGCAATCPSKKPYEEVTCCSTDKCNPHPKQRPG
Sequence of Epidermal growth factor receptor (Homo sapiens) (P00533 whole entry, looked up): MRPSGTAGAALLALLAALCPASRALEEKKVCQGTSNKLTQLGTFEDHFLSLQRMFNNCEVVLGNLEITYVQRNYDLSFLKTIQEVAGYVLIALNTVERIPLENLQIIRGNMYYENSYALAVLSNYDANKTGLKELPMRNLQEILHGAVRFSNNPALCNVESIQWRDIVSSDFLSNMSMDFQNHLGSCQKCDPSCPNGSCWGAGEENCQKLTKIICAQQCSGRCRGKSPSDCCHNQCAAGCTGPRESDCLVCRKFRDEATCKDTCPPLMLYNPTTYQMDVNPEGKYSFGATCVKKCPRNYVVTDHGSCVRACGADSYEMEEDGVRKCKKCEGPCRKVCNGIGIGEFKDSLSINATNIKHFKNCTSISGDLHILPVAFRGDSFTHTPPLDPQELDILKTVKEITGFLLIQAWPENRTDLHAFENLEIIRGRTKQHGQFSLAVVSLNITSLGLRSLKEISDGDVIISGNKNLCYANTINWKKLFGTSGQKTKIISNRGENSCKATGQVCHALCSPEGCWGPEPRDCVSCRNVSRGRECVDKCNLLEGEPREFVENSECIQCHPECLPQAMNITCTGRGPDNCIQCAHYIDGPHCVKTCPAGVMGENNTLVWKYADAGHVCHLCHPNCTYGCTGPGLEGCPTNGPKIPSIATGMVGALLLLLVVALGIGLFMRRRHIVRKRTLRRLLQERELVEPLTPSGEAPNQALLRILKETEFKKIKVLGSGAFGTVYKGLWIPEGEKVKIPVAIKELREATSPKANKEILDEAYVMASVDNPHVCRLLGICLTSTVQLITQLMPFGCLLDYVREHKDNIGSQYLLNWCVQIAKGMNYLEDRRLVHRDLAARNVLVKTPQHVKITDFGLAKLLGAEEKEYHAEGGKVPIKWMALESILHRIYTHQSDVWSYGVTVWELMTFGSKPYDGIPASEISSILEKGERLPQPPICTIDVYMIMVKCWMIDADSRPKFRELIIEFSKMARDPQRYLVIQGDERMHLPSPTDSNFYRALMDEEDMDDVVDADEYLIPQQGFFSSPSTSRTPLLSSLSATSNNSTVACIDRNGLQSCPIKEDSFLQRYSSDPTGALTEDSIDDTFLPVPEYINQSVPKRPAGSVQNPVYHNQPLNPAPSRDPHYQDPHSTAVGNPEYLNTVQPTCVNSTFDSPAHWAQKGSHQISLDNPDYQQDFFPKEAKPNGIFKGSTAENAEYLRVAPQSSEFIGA

Consider `CN1C(=O)C2C(C1=O)C1C=C(CCCO)C2C(C2CC2)N1Cc1cc2c(cc1Br)OCO2` (stereo not given), for which the composite z-score in [1] is 0.553; in assay [2] it was -0.272; in [3] it was 0.288; in [5] it was 0.357; in assay [6], 0.963; in [7] it was -0.0564. Moreover, the composite z-score in assay [8] was -0.0617; in assay [9], 0.107; in [10], 1.36; in assay [11] it was 0.295; in [13] it was 0.285; in assay [14], 0.508. Further, the composite z-score in assay [15] was 0.724; in assay [16], -0.0462; in assay [17], 0.0893; in assay [18], 1.21; in assay [19], 1.33; in [20] it was 1.58. In addition, the z-score in assay [4] is -0.0854 (inactive); in assay [12], -0.734.

In the case of `COc1ccc([Si](C)(C)[C@H]2[C@H](CCO)O[C@@]3(C(=O)N(Cc4ccc(N5C(=O)c6ccccc6Oc6ccccc65)cc4)c4ccccc43)[C@@H]2C)cc1`, the composite z-score is 0.094 in assay [1]; -0.0509 in assay [2]; 0.477 in assay [3]; -0.94 in [5]; -1.96 in assay [6]; -0.732 in assay [7]. The composite z-score in assay [8] is -1.25; in [9], -1.02; in [10], -0.917; in [11], -0.451; in [13] it was -0.804; in assay [14] it was 0.12. The composite z-score in assay [15] is 0.908; in [16], -0.124; in assay [17], 0.0121; in assay [18], 0.0078; in [19], -0.438; in [20], -0.516. For the same molecule, the figures for the z-score in assay [4] and in assay [12] were -0.964 (inactive) and -4.8, respectively.

In the case of `O=C1[C@@]23C=C(Br)[C@H](C[C@@H]2COC3)[C@@]12CO2`, the composite z-score was 0.35 in [1]; -0.419 in assay [2]; -0.555 in assay [3]; 0.266 in assay [5]; 0.638 in assay [6]; 0.566 in assay [7]. Also, the composite z-score in assay [8] was 0.514; in assay [9] it was 0.449; in [10] it was 0.262; in [11], 0.368; in [13], 0.531; in assay [14], -0.293. Moreover, the composite z-score in [15] is -0.87; in assay [16] it was -0.102; in [17], -0.0396; in [18] it was -0.172; in assay [19] it was 0.245; in assay [20], 0.53. In addition, the z-score was 0.536 (inactive) in [4] and -2.52 in assay [12].

Turning to `CC(C)OC(=O)CC(=O)CC(O)c1ccc([N+](=O)[O-])cc1` (stereo not given), the composite z-score in [1] was 0.541; in [2] it was 0.749; in [3], 1.14; in [5] it was 0.314; in [6], 0.132; in [7], -0.41. The composite z-score in [8] was 0.198; in assay [9] it was -0.953; in assay [10], 0.527; in assay [11] it was 1.13; in assay [13], -0.698; in assay [14], -0.759. The composite z-score was -0.833 in assay [15]; 0.093 in assay [16]; 0.163 in assay [17]; 0.431 in assay [18]; 0.47 in assay [19]; -0.292 in assay [20]. Besides, the z-score in assay [4] is 0.162 (inactive); in assay [12] it was -0.601.

Consider `CN(C)C(=O)[C@@]1(CCC(=O)OC(C)(C)C)N=C(c2ccc(OCCCO)cc2)O[C@H]1c1ccccc1CN=[N+]=[N-]`, for which the composite z-score was 1.6 in assay [1]; 0.473 in assay [2]; 0.724 in assay [3]; 0.965 in assay [5]; -0.416 in assay [6]; -0.341 in assay [7]. Further, the composite z-score is 0.442 in assay [8]; -0.695 in assay [9]; -0.0415 in assay [10]; 1.5 in assay [11]; -0.9 in assay [13]; 1.18 in assay [14]. In addition, the composite z-score in assay [15] amounted to 0.0572; in assay [16] it was 0.0044; in [17], 0.579; in [18], 1.32; in assay [19], 2.74; in assay [20], 0.548. Besides, the z-score in assay [4] was 0.277 (inactive); in [12], -1.61.

Consider `CCCCCN1CC=CC23O[C@@H]4C=CCOC(=O)[C@@H]4[C@H]2C(=O)N(CCO)[C@@H]3C1=O` (stereo not given in full), for which the composite z-score in [1] was -0.0015; in assay [2], -0.314; in [3], 0.634; in assay [5], -0.318; in [6], -0.527; in assay [7], -1.17. Also, the composite z-score was -1.3 in assay [8]; -1.25 in assay [9]; 0.393 in assay [10]; 0.673 in [11]; -0.397 in assay [13]; -0.343 in [14]. Moreover, the composite z-score in assay [15] was 0.595; in assay [16] it was -0.172; in [17], -0.138; in assay [18], -0.305; in assay [19] it was 0.665; in assay [20] it was -0.514. For the same molecule, the z-score in [4] was 0.374 (inactive); in assay [12], 0.644.

In the case of `C=C/C=C/[C@@H]1C(=C)CN([C@@H](Cc2ccccc2)C(=O)OC)[C@H]1[C@@H](O)Cc1ccccc1`, the composite z-score in assay [1] is 0.742; in assay [2], -0.369; in assay [3], -0.186; in assay [5] it was 0.716; in [6], 0.754; in [7] it was -0.08. Also, the composite z-score in [8] is 0.509; in assay [9], 0.473; in [10], 1.2; in assay [11], 1.17; in [13], 0.201; in [14], 0.241. Also, the composite z-score in [15] is -0.547; in [16], -0.107; in assay [17] it was -0.138; in [18] it was 0.0924; in assay [19], 0.309; in [20], 0.325. In addition, the z-score in assay [4] is 0.844 (inactive); in assay [12], -0.622.

For the molecule `Cc1ccc(S[C@]2(C(=O)NC(C)C)CC(=O)N(C(C)C)[C@@H]2c2ccc(CO)cc2I)cc1`, the composite z-score is 0.476 in [1]; 0.0345 in [2]; 0.706 in [3]; -0.101 in [5]; -0.498 in assay [6]; -0.56 in assay [7]. The composite z-score in [8] was 0.298; in assay [9], -0.484; in assay [10], 0.904; in assay [11] it was 0.973; in [13], -0.485; in assay [14] it was 0.198. For the same molecule, the composite z-score in assay [15] is -0.114; in [16], -0.104; in [17] it was 0.216; in assay [18], -0.327; in assay [19] it was 0.322; in [20], -0.174. Moreover, the z-score in [4] is -0.714 (inactive); in [12] it was -1.75.
